# JMJD2A Tudor inh – qHTS Assay for Inhibitors of JMJD2A-Tudor Domain. Lysine-specific demethylase 4A (Homo sapiens), O75164. AlphaScreen JMJD2A-Tudor / H3K4me3 peptide binding. Potency, µM (titrated, usually from 114 µM), for the others: at the top dose activity change, negative = inhibition, actives largely listed as inhibitors. actives 4.4% (n = 390,000); note: potency is the fitted concentration of half-maximal effect; % is set by controls: 0 for no effect and ±100 for the full control effect; nearly all actives have a fitted effect of over 50% in size
# G9a inh – qHTS Assay for Inhibitors of Histone Lysine Methyltransferase G9a; Histone-lysine N-methyltransferase EHMT2 (Homo sapiens), Q96KQ7; G9a H3K9 monomethylation, AlphaScreen, 2 h; Potency, µM (series often up to 102 µM), for inactives: at the highest dose activity, negative = inhibition, usual class: inhibitors; actives 8.8% (n = 350,000); note: potency is the fitted concentration of half-maximal effect; % is set by controls: 0 for no effect and ±100 for the full control effect; nearly all actives have a fitted effect of over 75% in size
# Target sequence (Q96KQ7 913-1193 limits assumed): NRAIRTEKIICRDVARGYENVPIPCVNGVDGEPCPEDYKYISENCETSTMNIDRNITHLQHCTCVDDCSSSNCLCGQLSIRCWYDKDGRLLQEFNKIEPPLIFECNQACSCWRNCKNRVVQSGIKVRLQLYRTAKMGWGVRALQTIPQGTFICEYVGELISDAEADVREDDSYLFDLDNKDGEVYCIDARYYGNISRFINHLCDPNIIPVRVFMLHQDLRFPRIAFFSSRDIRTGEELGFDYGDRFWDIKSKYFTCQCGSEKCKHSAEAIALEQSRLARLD
#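 Step 1: enzyme (final 20 nM) with compound, 15 min RT. Step 2: substrate peptide 500 nM and SAM 20 uM, 2 h RT. Step 3: anti-H3K9me1 antibody and AlphaScreen beads, 10 min, then plate read.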
# CtBP-E1A inh – qHTS Assay for Inhibitors of the CtBP/E1A Interaction; AlphaScreen GST-E1A/His-CtBP binding, 1536-well; active compounds read low; actives 0.49% (n = 340,000); activity change, % (test concentration not listed); AID 651724, 2012; in the data active = activity change below about -65%; inconclusive = mostly about -30% to -63%; note: % is set by controls: 0 for no effect and ±100 for the full control effect
#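 In 5 uL wells, 23 nL compound meets equimolar GST-E1A and His-CtBP (5X stock 125 nM each) for 2 h, 37 °C. Beads (5X, 50 ug/mL) then 1 h, 37 °C, dark.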
# HP1b chromo inh – HTS for Inhibitors of HP1-beta Chromodomain Interactions with Methylated Histone Tails | Chromobox protein homolog 1 (Homo sapiens), P83916 | AlphaScreen HP1-beta / biotin-H3K9me3 peptide binding | Potency, µM (top dose mostly 114 µM), without a hit: at the highest dose activity change, negative = inhibition, usual class: inhibitors | actives 0.56% (n = 390,000); note: potency is the fitted concentration of half-maximal effect; nearly all actives have a fitted effect of over 70% in size
# Target sequence (P83916 whole entry, looked up): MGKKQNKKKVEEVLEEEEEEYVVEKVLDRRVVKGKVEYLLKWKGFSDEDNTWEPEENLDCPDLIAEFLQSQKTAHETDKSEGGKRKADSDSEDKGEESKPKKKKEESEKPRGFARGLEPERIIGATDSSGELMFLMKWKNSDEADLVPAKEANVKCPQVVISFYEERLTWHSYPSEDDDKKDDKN
#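 HP1-beta protein (50 nM final) preincubated 30 min at room temperature with biotinylated H3(1-18)K9me3 peptide (50 nM) in PBS pH 7.4, 0.01% Tween-20, then compound added for 30 min. AlphaScreen streptavidin donor/nickel chelate acceptor beads (10 ug/mL final), 30 min dark, luminescence read.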
# Six1-Eya2 blk – qHTS Assay for Inhibitors of the Six1/Eya2 Interaction; Homeobox protein SIX1 (Homo sapiens) + Protein phosphatase EYA2 (Homo sapiens), …; AlphaScreen GST-Six1/His-Eya2 binding, biochemical; active compounds read low; activity change, % (test concentration not listed); actives 0.56% (n = 360,000); AID 651725, 2012; in the data active = activity change below about -65%; inconclusive = mostly about -30% to -63%; note: % is set by controls: 0 for no effect and ±100 for the full control effect
#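 Six1/Eya2 binding was read as AlphaScreen signal after compounds were pinned into GST-Six1 plus His-tagged Eya2 (5X stock 250/500 nM) in pH 8.0 Tris/NaCl/TCEP buffer, beads added, then incubated 1 h, 37 C, dark.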
# BAZ2B block – qHTS Assay for Inhibitors of BAZ2B; Bromodomain adjacent to zinc finger domain protein 2B (Homo sapiens), Q9UIF8; actives 4.4% (n = 360,000); AlphaScreen BAZ2B-H3K14Ac peptide displacement; Potency, µM (doses to about 114 µM), inactives show at the top dose activity change, negative = inhibition, usual class: inhibitors; AID 504333, 2011; note: potency is the fitted concentration of half-maximal effect; % is set by controls: 0 for no effect and ±100 for the full control effect; nearly all actives have a fitted effect of over 60% in size
#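 AlphaScreen displacement of biotin-H3(5-23)K14Ac peptide (50 nM final) from BAZ2B (50 nM final) in PBS pH 7.4, 0.01% Tween-20; complex preformed 30 min RT, then compounds (top 110 uM) 30 min RT, beads 20 min dark.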
# An asterisk follows results filed as active; u = inconclusive; x = not tested or not shown; [ ] = another dose, or the depositor's remark. Only some compounds are listed: those with a hit (about 10% of all), similar ones and a draw of the others. Unless noted, calls come from the whole dose curve; as a rule, active = well fitted inhibition curve with a large enough effect; inconclusive = small, poorly fitted or top-dose-only effect; inactive = no such curve, though single readings can be large or run the other way.
SMILES,JMJD2A Tudor inh,G9a inh,CtBP-E1A inh,HP1b chromo inh,Six1-Eya2 blk,BAZ2B block
COc1nccnc1NS(=O)(=O)c1ccc(NC(=S)NC(=O)c2cccnc2)cc1,-13%,50µM*,x,8%,0,u
CS(=O)(=O)N1CCN(C2Cc3ccccc3C2)CC1,-3%,-2%,5,6%,-1,-4%
Cc1ccc(NC(=O)CN2C(=O)C(c3ccccc3)=NC2(C)C)cc1C,-19%,4%[59 µM],x,6%,x,0%
CCCOC(=O)c1c(NC(=O)c2cc3ccccc3c(=O)o2)sc2c1CCC(C)C2 (centres undefined),4%,4%[59 µM],x,22%,x,6%
Cc1noc(C)c1S(=O)(=O)N(CC(=O)NCc1ccccc1Cl)c1ccc(C(C)C)cc1,-3%,5%[59 µM],x,41%,x,x
CCOC(=O)CCc1c(C)nc(SCC(=O)O)c(C#N)c1C,25µM*,8.9µM*,-1,11%,3,9%
COc1ccccc1CNCc1cc(OC)c(OC)c(OC)c1,40µM*,7.9µM*,3,71µM*,-8,79µM*
O=C(CSc1ncnc2ccccc12)c1cccs1,3%,22µM*,-20,3%,2,5%
COc1ccc(S(=O)(=O)Nc2ccccc2C(=O)N2CCOCC2)cc1Cl,-6%,-4%,9,50%,8,-1%
CCOC(=O)N1CCc2c(sc(N)c2C#N)C1,-20%,20µM*,-29,20%,-9,-25%
COc1cc(/C=C/CN2CCN(CCC(C)C)C(CCO)C2)ccc1O (centres undefined),-25%,71µM*,0,21%,2,-21%
CSc1cccc(NC(=O)C2CCCN2S(=O)(=O)c2ccc(Br)s2)c1 (centres undefined),-13%,9%,3,33%,-10,8%
Cc1ccc([C@@H]2CC=C(C(=O)O)[C@H](c3ccc(Cl)cc3)N2S(=O)(=O)c2ccccc2C)cc1,-25%,x,-25,15%,-10,x
COc1ccc(CN2CCN(S(=O)(=O)c3ccc(F)cc3)CC2)cc1OC,3.2µM*,10µM*,2,u,1,32µM*
O=C(CSc1ccc2nnc(-c3ccccn3)n2n1)Nc1nccs1,32µM*,-6%,-88*,53%,-81*,x
COc1ccc(-c2nc(CS(=O)(=O)CC(=O)NCc3ccc4c(c3)OCO4)c(C)o2)cc1,-14%,x,1,38%,1,-5%
O=C(Nc1cc(Cl)ccc1Cl)c1noc2c1CCCC2,-3%,28%[12.7 µM],9,55%,-2,6%
O=C(NCc1ccccc1)C1CCC(=O)N(CC2CCCCC2)C1 (centres undefined),-14%,-2%,5,30%,-4,-3%
Cc1cc(Cl)cc(Br)c1OCCCCn1cncn1,3.5µM*,u,2,u,9,50µM*
COCCCn1c(-c2ccc(S(=O)(=O)N3CCOCC3)cc2)csc1=Nc1ccccc1,u,u,-7,u,-9,u
Cc1ccc(C)n1-c1c(C(=O)NCCCN2CCN(c3ccc(F)cc3)CC2)sc2ncccc12,50µM*,-45%[59 µM],x,-3%[57 µM],x,u
CC(C)C[C@@H](CNCC(=O)[C@H](Cc1c[nH]c2ccccc12)NC(=O)c1[nH]cnc1C(=O)N[C@@H](C)CN)NC(=O)c1nc[nH]c1C(=O)N[C@@H](Cc1ccccc1)C(=O)O,u,x,-13,39%,-6,x
